Screens as filed in PubChem BioAssay.
CYP2C9 inhib – blocks human cytochrome P450 2C9 | P11712 | CYP2C9 Supersomes, luciferin-H conversion, luminescence | inhibition, % at 5 µM | 96,000 tested, 20% active | AID 777;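 active means blocking of liver enzyme CYP2C9 beyond about 50% at 5 µM, limit read from the data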
CYP2C19 inhib – inhibitors of human CYP2C19. P33261. CYP2C19 Supersomes, luciferin-H EGE luminescence, 30 min. inhibition, % at 5 µM. 96,000 tested, 21% active. AID 778;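 active means CYP2C19 inhibition above a set limit at 5 µM in the primary screen, cut at about 50% in these data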
Target sequence (P33261 whole entry, looked up): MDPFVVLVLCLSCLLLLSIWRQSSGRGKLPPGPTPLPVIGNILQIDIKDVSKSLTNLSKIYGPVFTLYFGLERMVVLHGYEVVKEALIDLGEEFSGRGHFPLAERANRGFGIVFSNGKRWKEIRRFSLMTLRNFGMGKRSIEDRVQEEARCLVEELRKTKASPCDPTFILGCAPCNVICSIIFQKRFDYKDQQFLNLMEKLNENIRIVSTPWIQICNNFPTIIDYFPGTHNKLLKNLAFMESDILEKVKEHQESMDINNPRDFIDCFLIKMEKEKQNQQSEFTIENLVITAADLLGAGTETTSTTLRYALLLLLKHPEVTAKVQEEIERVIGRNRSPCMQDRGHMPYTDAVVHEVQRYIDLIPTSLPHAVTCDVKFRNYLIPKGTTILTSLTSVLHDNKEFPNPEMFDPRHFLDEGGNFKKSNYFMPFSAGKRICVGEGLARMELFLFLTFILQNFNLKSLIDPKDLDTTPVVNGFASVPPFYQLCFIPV
PostGolgi yeast – growth inhibition of a yeast mutant, post-Golgi transport screen | post-Golgi transport phenotypic cell assay | AID 739 | inhibition, % at 10 µM | 98,000 tested, 0.9% active;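 further: yeast cells grown in 1536-well plates; yeast grown about 18 h at 30C before absorbance read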
CYP2C9 activ – increases human cytochrome P450 2C9 activity; P11712; recombinant CYP2C9, luciferin-H conversion, luminescence; stronger effect = higher value; factor 1 = untreated enzyme, 0 = blocked; activation factor at 5 µM; 96,000 tested, 1.4% active;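 active means activation factor of 2 or more for CYP2C9 at a 5 µM dose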
CYP2C19 activ – cytochrome P450 2C19 (human) activation. P33261. recombinant CYP2C19, luciferin-H EGE luminescence; stronger effect = higher value; 0 = fully inhibited enzyme, 1 = untreated enzyme. activation factor at 5 µM. 96,000 tested, under 10 active;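 active means activation factor of at least 2 at 5 µM in the primary screen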
PostGolgi ctrl – inhibits growth of the yeast control strain. efflux-deficient yeast background strain, growth absorbance A615, 16 h. inhibition, % at 10 µM. 98,000 tested, 5% active. AID 738
A number is an active result; 0 = inactive; - = no result shown. Compounds with a hit are over-represented: about 32% of the library has one in this group of screens. Unless noted, no stated cut-off is given here; in the data, active means inhibition above about 30%; inactive means the rest.

SMILES	CYP2C9 inhib	CYP2C19 inhib	PostGolgi yeast	CYP2C9 activ	CYP2C19 activ	PostGolgi ctrl
CC1CCCC(C(=O)O)N1C(=O)CCSSCCC(=O)N1C(C)CCCC1C(=O)O (centres undefined)	0	0	0	0	0	0
O=C(Nc1ccccc1F)c1ccc(-n2cncn2)nc1	68.6	97.3	0	0	0	0
CCOC(=O)c1ccc2[nH]c3c(c2c1)CCCC3C(=O)OCC (centres undefined)	82.0	89.0	0	0	0	0
CC1OC2(OC1C)C(=O)Nc1ccccc12 (centres undefined)	0	0	0	0	0	0
O=C1CN(C(=O)COC(=O)c2ccccc2NC(=O)c2ccco2)c2ccccc2N1	76	0	0	0	0	0
CC1CCN(C(=O)CNS(=O)(=O)c2ccc(Br)s2)CC1	0	0	0	0	0	0
CCOC(=O)c1sc(-c2ccccc2)cc1NC(=O)CSc1nnnn1C	0	0	0	0	0	74.0
COC(=O)CSc1cnc2ccccc2n1	0	0	0	0	0	32
COC(=O)C1=C(C)N(CCc2ccc(OC)cc2)C(=O)C1	0	78.2	0	0	0	0
Cn1c(SCc2cccnc2)nc2cccnc21	0	0	0	0	0	0
COc1cccc(-c2cc3c(=O)n(-c4ccccc4)c(=S)[nH]c3s2)c1	0	0	0	0	0	0
c1ccc(CC2CCN(C(c3cccs3)c3nnnn3C3CCCC3)CC2)cc1 (centres undefined)	88	68	0	0	0	0
Cn1c(=O)c2c(nc(SC3C(=O)CC(C)(C)CC3=O)n2C)n(C)c1=O	0	0	-	0	0	-
CC(=O)C1=C(O)C(=O)N(C)C1c1ccccc1F (centres undefined)	0	0	0	0	0	0
CC(C)CC(C(=O)NCC1CCCO1)N(C(=O)Cn1nnc(-c2ccc(F)cc2)n1)c1ccccc1F (centres undefined)	0	0	0	0	0	0
Cc1ccc(NC(=O)CSc2nnc(-c3ccc(S(=O)(=O)N4CCCC4)cc3)o2)cc1C	54	0	0	0	0	0
C=CCn1c(SCC(=O)Nc2c(C)cccc2C)nnc1-c1cnccn1	0	100	0	0	0	0
O=S(=O)(Cc1ccccc1)N1CCN(c2ccccc2)CC1	0	0	0	0	0	0
O=C(Nc1ccc2c(c1)OCO2)C1CCN(C(=O)c2cccs2)CC1	0	0	0	0	0	0
CCOc1ccc(N(CC(=O)Nc2nccs2)S(=O)(=O)c2c(C)noc2C)cc1	64	71	0	0	0	0
O=C(N/N=C\c1cn(-c2ccccc2)nc1-c1ccccc1)c1ccc(Br)o1	57	0	0	0	0	0
Nc1nonc1C(=O)NC(c1ccccc1)c1ccccc1	77.5	90.0	0	0	0	0
O=C(NCc1ccccc1)c1ccc(F)c(S(=O)(=O)N2CCOCC2)c1	0	0	0	0	0	0
CSc1nc(-c2ccccc2)nc(SC)c1C(C)=O	0	0	0	0	0	0
CCC(C(=O)NC1CCCC1)N(C(=O)Cn1nnc(-c2ccc(C)o2)n1)C(C)(C)C (centres undefined)	0	0	0	0	0	0
SMILES	CYP2C9 inhib	CYP2C19 inhib	PostGolgi yeast	CYP2C9 activ	CYP2C19 activ	PostGolgi ctrl
COc1ccc(C)cc1NC(=O)CN1CCN(S(=O)(=O)c2ccc(Br)cc2)CC1	0	0	0	0	0	46
CC(C)c1ccc(-c2noc(C3CCCN(C(=O)c4ccc(F)cc4F)C3)n2)cc1 (centres undefined)	90.1	81.8	0	0	0	0
N#Cc1ccc(N=c2ssnc2Cl)cc1	97.3	0	0	0	0	0
O=C(NCc1ccco1)c1ccccc1-c1ccccc1	0	0	0	0	0	0
Cc1nc2c(o1)CCc1ccccc1C2N1CCN(C)CC1 (centres undefined)	0	0	0	0	0	0
CCCNC(=S)NC1CC2CCC(C1)N2Cc1ccccc1 (centres undefined)	0	0	0	0	0	0
N#CCc1c(C#N)c(N)nc(N2CCN(c3ccc(F)cc3)CC2)c1C#N	0	0	0	0	0	47
Cc1snc(S(=O)(=O)/C(C#N)=N/Nc2cccc(C(F)(F)F)c2)c1C#N	99	0	0	0	0	0
Cc1[nH]c2ccc(CNS(=O)(=O)c3ccc(S(=O)(=O)N4CCOCC4)cc3)cc2c1C	71	64	0	0	0	0
CCn1c(SCc2ccc(C(=O)OC)o2)nnc1-c1c[nH]c2ccccc12	83	98	0	0	0	0
